# ChEMBL document CHEMBL2218924, “A broad activity screen in support of a chemogenomic map for kinase signalling research and drug discovery” (Biochem J, 2013)
# Assays:
# [1] = molecular target: T1, Ephrin type-A receptor 3 (Homo sapiens) (UniProt P29320); conditions: at 10 µM
# T1 sequence (whole entry): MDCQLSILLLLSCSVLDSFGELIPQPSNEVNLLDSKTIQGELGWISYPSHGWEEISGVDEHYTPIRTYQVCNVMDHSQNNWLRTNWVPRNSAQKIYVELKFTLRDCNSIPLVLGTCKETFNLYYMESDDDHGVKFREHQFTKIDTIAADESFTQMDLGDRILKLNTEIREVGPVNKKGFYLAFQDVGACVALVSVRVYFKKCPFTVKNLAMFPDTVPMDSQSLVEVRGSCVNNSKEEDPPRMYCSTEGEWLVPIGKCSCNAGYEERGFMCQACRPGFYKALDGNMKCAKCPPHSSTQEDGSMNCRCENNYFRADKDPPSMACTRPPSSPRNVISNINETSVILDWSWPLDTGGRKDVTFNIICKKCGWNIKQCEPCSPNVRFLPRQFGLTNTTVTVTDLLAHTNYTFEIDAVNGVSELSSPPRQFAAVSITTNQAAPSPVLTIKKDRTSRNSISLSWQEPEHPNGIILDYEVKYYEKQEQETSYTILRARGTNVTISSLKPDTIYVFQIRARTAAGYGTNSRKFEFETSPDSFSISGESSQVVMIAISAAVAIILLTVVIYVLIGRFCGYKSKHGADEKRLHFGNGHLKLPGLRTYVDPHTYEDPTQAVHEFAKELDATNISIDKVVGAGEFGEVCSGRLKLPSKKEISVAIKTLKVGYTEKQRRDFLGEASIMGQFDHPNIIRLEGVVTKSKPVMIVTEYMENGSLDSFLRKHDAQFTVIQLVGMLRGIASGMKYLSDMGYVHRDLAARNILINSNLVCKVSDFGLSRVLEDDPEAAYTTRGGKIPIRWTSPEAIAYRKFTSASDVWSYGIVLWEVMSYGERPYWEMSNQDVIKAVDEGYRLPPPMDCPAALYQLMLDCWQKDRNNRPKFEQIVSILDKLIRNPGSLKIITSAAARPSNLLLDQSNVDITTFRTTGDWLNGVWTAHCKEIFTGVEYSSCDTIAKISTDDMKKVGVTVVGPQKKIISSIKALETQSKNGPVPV
# [2] = molecular target: Ephrin type-A receptor 4 (Homo sapiens) (UniProt P54764); conditions: at 1 µM
# [3] = molecular target: Ephrin type-A receptor 4 (Homo sapiens) (UniProt P54764); conditions: at 10 µM
# [4] = molecular target: Ephrin type-A receptor 5 (Homo sapiens) (UniProt P54756); conditions: at 1 µM
# [5] = molecular target: Ephrin type-A receptor 5 (Homo sapiens) (UniProt P54756); conditions: at 10 µM
# [6] = molecular target: Ephrin type-A receptor 7 (Homo sapiens) (UniProt Q15375); conditions: at 1 µM
# [7] = molecular target: Ephrin type-A receptor 7 (Homo sapiens) (UniProt Q15375); conditions: at 10 µM
# [8] = molecular target: T2, Ephrin type-A receptor 8 (Homo sapiens) (UniProt P29322); conditions: at 1 µM
# T2 sequence (whole entry): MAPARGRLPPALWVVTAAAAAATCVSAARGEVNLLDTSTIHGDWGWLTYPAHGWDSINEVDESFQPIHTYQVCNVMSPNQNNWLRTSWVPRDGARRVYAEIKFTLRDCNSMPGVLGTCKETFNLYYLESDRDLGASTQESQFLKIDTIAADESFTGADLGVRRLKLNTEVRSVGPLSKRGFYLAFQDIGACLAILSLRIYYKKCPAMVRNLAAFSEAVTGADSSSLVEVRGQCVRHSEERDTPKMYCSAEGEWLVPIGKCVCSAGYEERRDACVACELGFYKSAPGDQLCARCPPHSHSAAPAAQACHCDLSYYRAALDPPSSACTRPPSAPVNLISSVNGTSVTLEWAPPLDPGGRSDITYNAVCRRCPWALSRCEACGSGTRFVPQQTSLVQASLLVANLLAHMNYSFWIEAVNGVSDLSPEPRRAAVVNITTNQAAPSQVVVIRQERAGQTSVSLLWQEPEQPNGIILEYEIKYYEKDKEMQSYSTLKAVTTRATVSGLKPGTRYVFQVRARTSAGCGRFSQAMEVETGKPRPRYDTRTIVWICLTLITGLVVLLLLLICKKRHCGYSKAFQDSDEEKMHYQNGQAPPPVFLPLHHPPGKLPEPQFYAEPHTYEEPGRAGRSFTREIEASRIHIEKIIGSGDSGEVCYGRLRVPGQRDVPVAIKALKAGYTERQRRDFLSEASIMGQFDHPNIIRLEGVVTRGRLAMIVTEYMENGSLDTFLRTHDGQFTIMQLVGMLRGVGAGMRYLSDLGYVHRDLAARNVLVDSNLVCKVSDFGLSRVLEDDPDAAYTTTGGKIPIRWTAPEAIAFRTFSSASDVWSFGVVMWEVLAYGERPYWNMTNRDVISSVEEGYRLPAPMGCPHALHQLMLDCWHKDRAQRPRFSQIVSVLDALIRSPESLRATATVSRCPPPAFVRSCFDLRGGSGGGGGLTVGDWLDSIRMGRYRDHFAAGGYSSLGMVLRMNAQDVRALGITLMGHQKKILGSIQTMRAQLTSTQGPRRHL
# [9] = molecular target: T2, Ephrin type-A receptor 8 (Homo sapiens); conditions: at 10 µM
# [10] = molecular target: T3, Ephrin type-B receptor 1 (Homo sapiens) (UniProt P54762); conditions: at 1 µM
# T3 sequence (whole entry): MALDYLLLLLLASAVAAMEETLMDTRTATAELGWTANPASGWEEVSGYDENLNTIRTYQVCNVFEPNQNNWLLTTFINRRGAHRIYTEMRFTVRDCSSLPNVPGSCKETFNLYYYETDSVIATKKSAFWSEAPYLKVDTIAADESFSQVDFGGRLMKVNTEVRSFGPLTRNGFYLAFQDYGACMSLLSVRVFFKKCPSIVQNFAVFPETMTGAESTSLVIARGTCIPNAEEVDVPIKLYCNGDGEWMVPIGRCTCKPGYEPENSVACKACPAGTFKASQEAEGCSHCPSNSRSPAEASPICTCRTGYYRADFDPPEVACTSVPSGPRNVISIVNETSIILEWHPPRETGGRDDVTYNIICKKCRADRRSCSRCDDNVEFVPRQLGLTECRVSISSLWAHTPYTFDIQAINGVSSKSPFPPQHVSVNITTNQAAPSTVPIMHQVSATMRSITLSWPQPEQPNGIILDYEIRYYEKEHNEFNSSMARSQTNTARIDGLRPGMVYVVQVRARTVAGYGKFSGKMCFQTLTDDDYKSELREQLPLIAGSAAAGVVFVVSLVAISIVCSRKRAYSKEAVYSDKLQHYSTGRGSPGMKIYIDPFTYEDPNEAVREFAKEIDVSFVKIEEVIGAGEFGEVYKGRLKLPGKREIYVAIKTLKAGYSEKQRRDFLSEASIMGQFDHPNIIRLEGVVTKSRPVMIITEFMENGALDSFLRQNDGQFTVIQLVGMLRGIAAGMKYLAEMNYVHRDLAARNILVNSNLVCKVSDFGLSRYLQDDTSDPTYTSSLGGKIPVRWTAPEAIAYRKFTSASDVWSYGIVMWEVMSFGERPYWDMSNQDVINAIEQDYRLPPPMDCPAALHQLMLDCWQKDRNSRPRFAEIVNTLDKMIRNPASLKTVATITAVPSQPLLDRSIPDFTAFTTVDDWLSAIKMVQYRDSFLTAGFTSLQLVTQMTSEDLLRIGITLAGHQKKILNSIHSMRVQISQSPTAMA
# Sequence of Ephrin type-A receptor 5 (Homo sapiens) (P54756 whole entry): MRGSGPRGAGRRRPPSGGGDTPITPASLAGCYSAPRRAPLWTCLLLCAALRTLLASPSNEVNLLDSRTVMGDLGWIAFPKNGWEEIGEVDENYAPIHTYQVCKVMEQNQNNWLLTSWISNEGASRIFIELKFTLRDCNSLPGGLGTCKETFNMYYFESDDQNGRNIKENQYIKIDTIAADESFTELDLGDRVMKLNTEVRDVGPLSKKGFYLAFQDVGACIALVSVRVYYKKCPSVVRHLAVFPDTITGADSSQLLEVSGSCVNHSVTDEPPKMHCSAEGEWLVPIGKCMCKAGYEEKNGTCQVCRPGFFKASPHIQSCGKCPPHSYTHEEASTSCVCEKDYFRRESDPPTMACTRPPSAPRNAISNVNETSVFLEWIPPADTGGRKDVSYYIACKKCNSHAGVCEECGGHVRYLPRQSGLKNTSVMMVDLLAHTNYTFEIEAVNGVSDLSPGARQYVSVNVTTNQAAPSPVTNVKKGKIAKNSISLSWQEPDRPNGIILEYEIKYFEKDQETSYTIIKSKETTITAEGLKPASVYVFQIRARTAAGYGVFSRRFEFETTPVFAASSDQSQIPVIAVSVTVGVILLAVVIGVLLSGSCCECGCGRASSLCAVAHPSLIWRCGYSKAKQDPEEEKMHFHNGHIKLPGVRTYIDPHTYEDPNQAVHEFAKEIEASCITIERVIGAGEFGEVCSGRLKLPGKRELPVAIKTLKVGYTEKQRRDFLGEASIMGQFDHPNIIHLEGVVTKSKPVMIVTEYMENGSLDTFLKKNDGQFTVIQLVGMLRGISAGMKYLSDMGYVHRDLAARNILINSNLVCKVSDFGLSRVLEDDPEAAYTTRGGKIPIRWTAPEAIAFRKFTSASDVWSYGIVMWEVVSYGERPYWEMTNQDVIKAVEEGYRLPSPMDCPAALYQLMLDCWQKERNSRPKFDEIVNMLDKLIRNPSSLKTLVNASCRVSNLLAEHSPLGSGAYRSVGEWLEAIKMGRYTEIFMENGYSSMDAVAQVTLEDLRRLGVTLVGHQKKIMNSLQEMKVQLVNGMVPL
# Sequence of Ephrin type-A receptor 4 (Homo sapiens) (P54764 whole entry): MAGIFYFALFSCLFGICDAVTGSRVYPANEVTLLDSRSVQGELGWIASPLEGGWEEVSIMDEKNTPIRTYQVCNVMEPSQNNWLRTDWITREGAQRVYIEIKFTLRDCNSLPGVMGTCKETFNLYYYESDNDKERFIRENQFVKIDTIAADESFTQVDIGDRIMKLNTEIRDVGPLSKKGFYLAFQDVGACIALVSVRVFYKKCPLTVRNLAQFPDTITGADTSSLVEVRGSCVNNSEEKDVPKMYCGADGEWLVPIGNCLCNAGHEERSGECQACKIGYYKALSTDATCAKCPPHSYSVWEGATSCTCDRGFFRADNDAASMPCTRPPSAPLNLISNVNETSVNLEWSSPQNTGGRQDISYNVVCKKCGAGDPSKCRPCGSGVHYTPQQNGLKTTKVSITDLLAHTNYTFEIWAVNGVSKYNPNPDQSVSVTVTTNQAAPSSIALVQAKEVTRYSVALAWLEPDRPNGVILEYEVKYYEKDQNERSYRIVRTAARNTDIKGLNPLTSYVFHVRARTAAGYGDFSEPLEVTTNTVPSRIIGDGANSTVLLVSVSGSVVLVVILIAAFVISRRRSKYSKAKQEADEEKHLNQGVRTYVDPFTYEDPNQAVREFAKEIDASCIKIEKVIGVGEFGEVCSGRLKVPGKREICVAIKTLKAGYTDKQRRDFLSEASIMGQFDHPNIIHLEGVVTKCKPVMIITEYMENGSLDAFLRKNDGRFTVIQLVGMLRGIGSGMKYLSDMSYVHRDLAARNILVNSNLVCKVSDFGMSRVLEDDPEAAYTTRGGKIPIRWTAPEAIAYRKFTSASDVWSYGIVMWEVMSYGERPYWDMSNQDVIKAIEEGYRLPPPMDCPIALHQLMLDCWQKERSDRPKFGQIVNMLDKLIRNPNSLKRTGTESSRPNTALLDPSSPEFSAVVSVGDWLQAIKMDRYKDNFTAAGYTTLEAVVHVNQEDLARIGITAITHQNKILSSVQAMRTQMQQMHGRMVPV
# Sequence of Ephrin type-A receptor 7 (Homo sapiens) (Q15375 28-998 limits assumed): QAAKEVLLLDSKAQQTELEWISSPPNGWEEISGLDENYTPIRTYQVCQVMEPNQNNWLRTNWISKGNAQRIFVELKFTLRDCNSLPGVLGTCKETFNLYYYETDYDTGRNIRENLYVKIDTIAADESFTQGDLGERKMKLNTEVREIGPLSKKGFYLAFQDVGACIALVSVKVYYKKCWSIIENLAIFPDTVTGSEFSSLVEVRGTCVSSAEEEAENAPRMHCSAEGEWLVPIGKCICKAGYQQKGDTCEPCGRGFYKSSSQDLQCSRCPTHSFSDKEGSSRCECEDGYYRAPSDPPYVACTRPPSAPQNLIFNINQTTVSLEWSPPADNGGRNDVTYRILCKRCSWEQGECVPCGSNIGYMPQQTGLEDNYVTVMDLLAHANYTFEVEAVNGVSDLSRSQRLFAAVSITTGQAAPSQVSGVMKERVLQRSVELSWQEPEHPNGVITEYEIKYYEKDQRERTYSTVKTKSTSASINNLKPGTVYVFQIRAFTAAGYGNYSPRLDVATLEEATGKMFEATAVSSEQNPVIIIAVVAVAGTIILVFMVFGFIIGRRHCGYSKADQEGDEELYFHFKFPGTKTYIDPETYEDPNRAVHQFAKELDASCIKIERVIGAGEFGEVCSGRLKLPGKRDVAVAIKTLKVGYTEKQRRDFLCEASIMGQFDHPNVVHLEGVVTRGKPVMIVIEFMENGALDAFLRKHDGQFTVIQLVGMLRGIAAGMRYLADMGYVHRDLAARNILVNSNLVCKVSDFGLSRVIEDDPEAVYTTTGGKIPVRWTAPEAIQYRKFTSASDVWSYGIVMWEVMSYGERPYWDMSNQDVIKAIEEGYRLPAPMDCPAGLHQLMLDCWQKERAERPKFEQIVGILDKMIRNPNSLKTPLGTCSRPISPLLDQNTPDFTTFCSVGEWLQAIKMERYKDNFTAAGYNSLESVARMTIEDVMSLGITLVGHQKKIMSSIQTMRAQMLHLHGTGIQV
smiles,measurement,setting,value
O=C1Nc2ccc3ncsc3c2/C1=C/c1c[nH]cn1,residual activity,[1],28%
same,residual activity,[2],102%
same,residual activity,[3],68%
same,residual activity,[4],89%
same,residual activity,[5],42%
same,residual activity,[6],77%
same,residual activity,[7],17%
same,residual activity,[8],95%
same,residual activity,[9],72%
same,residual activity,[10],60%
